Bioassay records as filed in PubChem BioAssay.
EPAC2 antag – qHTS for Antagonist of cAMP-regulated guanine nucleotide exchange factor 2 (EPAC2): primary screen | Rap guanine nucleotide exchange factor 4 (Homo sapiens), Q8WZA2 | EPAC2 GEF exchange of Rap1B-BODIPY-GDP, fluorescence | Potency, µM (top dose mostly 114 µM), for the others: at the highest dose activity, negative = inhibition, usual class: inhibitors | actives 0.18% (n = 360,000) | AID 720708, 2013; further: on the % scale 0 is the no-effect control and ±100 the full control effect; nearly all actives have a fitted effect of over 45% in size
EPAC1 agonist – qHTS for Agonist of cAMP-regulated guanine nucleotide exchange factor 3 (EPAC1): primary screen; actives 0.073% (n = 360,000); Potency, µM (series often up to 154 µM), for inactives: at the top dose activation, usual class: activators; EPAC1 agonist qHTS, biochemical assay; response scale: 100% = response to 6.5 mM cAMP; Rap guanine nucleotide exchange factor 3 (Homo sapiens), O95398; AID 720707, 2013; further: nearly all actives have a fitted effect of over 60% in size
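EPAC1 100 nM, Rap1B–BODIPY-GDP 250 nM, unlabeled GDP 50 uM; compound titration; 5 min RT; kinetic read ex480/em540 at 5-min intervals ×30 min; data normalized to 6.5 mM cAMP agonist control.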
USP1 inh – Inhibitors of USP1/UAF1: Primary Screen; recombinant USP1/UAF1, Ub-Rhodamine cleavage fluorescence; Potency, µM (series often up to 57.1 µM), without a hit: at the highest dose activity change, negative = inhibition, usual class: inhibitors; actives 0.23% (n = 390,000); further: on the % scale 0 is the no-effect control and ±100 the full control effect; nearly all actives have a fitted effect of over 60% in size
Target sequence (O94782 whole entry, looked up): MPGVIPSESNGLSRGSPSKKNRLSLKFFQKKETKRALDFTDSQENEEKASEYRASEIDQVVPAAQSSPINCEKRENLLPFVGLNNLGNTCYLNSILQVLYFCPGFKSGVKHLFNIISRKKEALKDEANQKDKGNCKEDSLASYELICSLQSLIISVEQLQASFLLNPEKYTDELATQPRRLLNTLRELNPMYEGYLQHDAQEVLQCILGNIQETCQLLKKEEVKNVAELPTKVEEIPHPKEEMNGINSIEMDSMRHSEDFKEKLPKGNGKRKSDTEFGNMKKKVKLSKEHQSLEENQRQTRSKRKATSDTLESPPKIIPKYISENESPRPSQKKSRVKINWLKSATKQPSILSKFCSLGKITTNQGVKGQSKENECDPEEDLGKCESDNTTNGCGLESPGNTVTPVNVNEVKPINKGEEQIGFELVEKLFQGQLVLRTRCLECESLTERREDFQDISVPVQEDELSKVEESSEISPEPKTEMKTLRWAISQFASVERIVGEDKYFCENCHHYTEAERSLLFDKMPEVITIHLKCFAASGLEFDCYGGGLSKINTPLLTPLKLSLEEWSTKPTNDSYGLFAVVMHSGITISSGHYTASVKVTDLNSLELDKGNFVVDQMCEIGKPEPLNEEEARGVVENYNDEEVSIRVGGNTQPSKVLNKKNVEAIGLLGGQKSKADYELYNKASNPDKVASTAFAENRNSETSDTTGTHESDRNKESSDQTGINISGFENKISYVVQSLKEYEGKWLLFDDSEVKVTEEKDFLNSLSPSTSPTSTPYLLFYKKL
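Step one: compound is pinned into 1nM USP1/UAF1 in HEPES pH 7.8 buffer with TCEP. Step two: 15 min room-temperature incubation. Step three: Ub-Rho (150nM final) starts cleavage, tracked by fluorescence over six one-minute reads.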
USP2a block – qHTS Assay for Inhibitors of Ubiquitin-specific Protease USP2a Using CHOP2 as the Reporter. Ubiquitin carboxyl-terminal hydrolase 2 (Homo sapiens), O75604. USP2 core, Ub-CHOP2 coupled fluorogenic reporter, 485/531. Potency, µM (series often up to 38.3 µM), inactives show top-dose activity change, negative = inhibition, usual class: inhibitors. actives 0.01% (n = 330,000). AID 463254, 2010;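 further: plate controls were DMSO wells for no effect and full inhibition by NEM control for full effect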
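Deubiquitinase activity read as fluorescence (485/531 nm) after Ub-CHOP2 cleavage activates the enterokinase reporter on its substrate; USP2 core 10nM, Ub-CHOP2 and substrate 25nM each, 30min compound preincubation then 60min RT; data normalized to NEM, curves fitted.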
EPAC2 agonist – qHTS for Agonist of cAMP-regulated guanine nucleotide exchange factor 4 (EPAC2): primary screen; Rap guanine nucleotide exchange factor 4 (Homo sapiens), Q8WZA2; EPAC2 activation, biochemical qHTS; response scale: 100% = 6.5 mM cAMP response; actives 0.079% (n = 360,000); Potency, µM (top dose mostly 154 µM), without a hit: at the highest dose activation, most hits filed as activators; AID 720711, 2013; further: nearly all actives have a fitted effect of over 50% in size
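qHTS, titration series. 100 nM EPAC2 / 250 nM Rap1B-BODIPY-GDP / 50 uM GDP; RT; ex 480/em 540 nm, 5-min reads to 30 min. Norm. to 6.5 mM cAMP = activation.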
EPAC1 antagonist – qHTS for Antagonist of cAMP-regulated guanine nucleotide exchange factor 3 (EPAC1): primary screen. EPAC1 GEF assay, Rap1b-BODIPY-GDP exchange fluorescence. Potency, µM (series often up to 115 µM), inactives show at the top dose activity change, negative = inhibition, most hits filed as inhibitors. Rap guanine nucleotide exchange factor 3 (Homo sapiens), O95398. AID 720709, 2013. actives 0.14% (n = 360,000);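 further: plate controls were vehicle for no effect and positive control for full effect; nearly all actives have a fitted effect of over 50% in size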
The depositor's hits bear a star; i = inactive; ? = inconclusive; . = not tested or not shown; + = active, no number. Rows were chosen to be rich in hits. Some 0.45% of all compounds tested hit in one or more screens of this group. The call rests on the fitted dose curve; in most records, active means well fitted curve in the direction sought with a large enough effect; inconclusive means small, poorly fitted or top-dose-only effect, or another doubt; inactive means no such curve, though single readings can be large; an effect the other way counts as inactive or inconclusive. Potency means the concentration at half of the fitted maximal effect.

SMILES	EPAC2 antag	EPAC1 agonist	USP1 inh	USP2a block	EPAC2 agonist	EPAC1 antagonist
CN1CCN(C(=O)C[C@H]2C[C@H]3c4cc(NC(=O)NC5CCCCC5)ccc4O[C@H]3[C@@H](CO)O2)CC1	3%	3%	-5%	.	-3%	-3%
Oc1ccc(N=Cc2ccc(-c3cccs3)s2)cc1	?	18%	13µM*	0%	25%	32µM*
Cc1cc(C)c2nc(NNC(=O)c3cc(=O)c4ccccc4o3)sc2c1	6%	-26%	28µM*	3%	-1%	-1%
COc1ccc(C(=O)Oc2ccc(/C=N/Nc3ccc(Cl)c(C(=O)O)c3)cc2OC)cc1	20µM*	-2%	?	-2%	-16%	-26%
Cc1ccc(O)c(N=Cc2cc(Cc3ccccc3)cc([N+](=O)[O-])c2O)c1	?	17%	25µM*	-1%	13%	?
Cc1ccc(C)c(NC(=O)c2cnc3sc(N4CCOCC4)nn3c2=O)c1	.	.	-26%	.	.	.
CCN(CC)c1ccc2cc(C(=O)c3cccs3)c(=O)oc2c1	i	56µM*	.	.	79µM*	322%
COc1ccc(C(=O)/C=C/c2ccc(N(C)C)cc2)c(OC)c1	57%	100µM*	22µM*	?	-26%	17%
CN(C)c1ccc(/C=c2\sc3nc(-c4ccccc4)nn3c2=O)cc1	.	.	.	4%	.	.
CCOc1ccc(NC2=CC(=O)C(=O)c3ccccc32)cc1	1%	-17%	25µM*	.	-5%	-21%
O=C1c2ccccc2C(=O)N1Cc1ccco1	5%	4%	-17%	0%	-7%	3%
O=C(Nc1ccc(F)c(Cl)c1)c1cc(C2CCCCN2C(=O)c2ccc3c(c2)CCO3)on1 (stereo not drawn)	3%	0%	.	.	12%	-11%
N=C1/C(=C/c2coc3ccccc3c2=O)C(=O)N=C2SC(c3ccco3)=NN12	84%	89µM*	178%	12%	100µM*	161%
CCOC1=CC2=C(C(=O)C(Cl)=CC2=O)[C@@H]2CN(S(=O)(=O)c3ccc(C)cc3)[C@@H](c3ccccc3)[C@H]12	-4%	-5%	.	.	2%	56µM*
CCN(c1ccccc1)c1nc(=O)c2cccnc2s1	-6%	0%	-18%	1%	6%	-20%
COC(=O)CSc1nc2sc3c(c2c(=O)n1-c1ccc(C)cc1)CC(C(C)C)OC3 (stereo not drawn)	.	.	+	.	.	.
Cn1c(=O)c(C#N)c(-c2ccc(F)cc2)c2cc(C(=O)c3cc(Cl)cc(Cl)c3O)cnc21	50µM*	-2%	-11%	1%	-3%	?
Cc1ccc(F)c(S(=O)(=O)NC(=O)C2(C)CCN2C(=O)C2(c3ccc(Cl)cc3)CCC2)c1 (stereo not drawn)	45µM*	-3%	.	.	-1%	-8%
O=S(=O)(Nc1nccs1)c1ccc(NCc2cc(Br)cc(Br)c2O)cc1	2.8µM*	-8%	-26%	0%	6%	?
COc1ccc(-c2nc(CCNC(=O)c3ccccc3)cs2)cc1OC	.	.	-30%	.	.	.
CCN(Cc1ccccc1)C(=O)CN1C(=O)COc2ccc(S(=O)(=O)N3CCOCC3)cc21	.	.	-10%	.	.	.
CC1CCc2c(sc3nc(SCC(=O)O)n(-c4ccccc4)c(=O)c23)C1 (stereo not drawn)	-14%	?	-18%	-12%	-2%	89µM*
CC1=Nc2ccccc2/C1=C\c1nc(-c2ccc(C(F)(F)F)cc2)oc1O	3%	-55%	13µM*	5%	-46%	32%
Cc1ccc(S(=O)(=O)Nc2ccc3ccccc3c2[N+](=O)[O-])cc1	?	1%	-17%	.	-2%	?
Cc1ccc(C2=Nc3ccccc3N(CC(=O)Nc3ccccc3F)C(=O)C2)cc1C	.	.	-11%	.	.	.
SMILES	EPAC2 antag	EPAC1 agonist	USP1 inh	USP2a block	EPAC2 agonist	EPAC1 antagonist
O=C(O[C@@H]1OC2COC(=O)c3cc(O)c(O)c(O)c3-c3c(cc(O)c(O)c3O)C(=O)O[C@@H]([C@H]1O)[C@@H]2O)c1cc(O)c(O)c(O)c1	-14%	3%	?	?	-2%	89µM*
CCc1nnc(NS(=O)(=O)c2ccc(NC(=S)NC(=O)c3ccccc3)cc2)s1	-2%	1%	-16%	1%	9%	-9%
CCOCCCNC(=O)c1cc(=O)[nH]c2ccc(S(=O)(=O)N3CCCC3)cc12	.	.	-27%	.	.	.
COC(=O)c1c(NC(=O)COc2ccc(C)cc2Br)sc2c1CCCC2	.	.	-9%	.	.	.
Cc1[nH]n(-c2ncc(-c3ccccc3)s2)c(=O)c1C(c1ccc(Cl)cc1)C(C#N)C#N (stereo not drawn)	-8%	-9%	?	-1%	2%	50µM*
NC(=S)N=Nc1c(O)[nH]c2ccc(F)cc12	-1%	-5%	-19%	-2%	-10%	-7%
S=C(Nc1ccc(N2CCOCC2)cc1)Nc1ccc2nc(-c3ccco3)c(-c3ccco3)nc2c1	0%	5%	25µM*	?	18%	?
CCOC(=O)c1ccc(NC(=O)C(CC)Sc2nc3ncccc3[nH]2)cc1 (stereo not drawn)	.	.	-13%	.	.	.
Cc1nc2nc(SCC(=O)NCCc3ccc(Cl)cc3)nn2c(C)c1Cc1ccccc1	.	.	-10%	.	.	.
COc1cccc(CNS(=O)(=O)c2ccc(N3CCCCS3(=O)=O)cc2)c1	.	.	9%	.	.	.
CCOc1ccc(-n2cnc3scc(-c4ccc(OC)c(OC)c4)c3c2=O)cc1	50µM*	6%	-15%	0%	14%	-10%
Cc1ccc2nc(N3C(=O)C(O)=C(C(=O)c4ccc(C)o4)C3c3cccc(O)c3)sc2c1 (stereo not drawn)	7%	-13%	-19%	1%	-7%	50µM*
COc1ccc(C(=O)Nc2nnc(SCc3cc(=O)n4cc(Cl)ccc4n3)s2)cc1	.	.	-4%	.	.	.
COc1ccc(CCNC(=O)CSc2nc(N)c(C#N)c(-c3cccs3)c2C#N)cc1OC	2%	-1%	1%	-2%	-3%	32µM*
CCOc1ccc(-c2ccc(NS(=O)(=O)c3cc(C)c(C)cc3C)cc2)nn1	.	.	-17%	.	.	.
O=C1C=CC(=O)c2c(O)c(N3CCN(CCO)CC3)c(Cl)c(O)c21	?	-1%	2.8µM*	.	0%	14µM*
